Our source for the outcome and AC50 values is PubChem BioAssay (EPA / NIEHS).

Read-out in assay [1]: Plasminogen activator inhibitor-1 (PAI1), SERPINE1 (gene 5054)
Put plainly: BSK_MyoF_PAI1: BioMAP Diversity Plus: MyoF Assay for Plasminogen activator inhibitor-1 (PAI1) Biomarker Activity (AID 2284256). The conditions noted are these: primary human lung fibroblasts. The procedure, abridged:
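Primary human lung fibroblasts treated with chemical for 24 h; PAI-1 levels quantified by ELISA relative to DMSO. Cytotoxicity was assessed in parallel cultures by SRB total-protein staining (0.1% SRB after 10% TCA fixation, 560 nm).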

Read-out in assay [2]: Interleukin-8 (IL8), CXCL8 (gene 3576)
Put plainly: BSK_MyoF_IL8: BioMAP Diversity Plus: MyoF Assay for Interleukin-8 (IL8) Biomarker Activity (AID 2284261). The conditions noted are these: primary human lung fibroblasts. The procedure, abridged:
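Human lung fibroblast (MyoF system) cultures dosed for 24 h, then IL-8 measured by ELISA. Response taken relative to DMSO; parallel SRB total-protein staining for cytotoxicity.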

Read-out in another assay: Decorin, DCN (gene 1634)
Put plainly: BSK_MyoF_Decorin: BioMAP Diversity Plus: MyoF Assay for Decorin Biomarker Activity (AID 2284265). To be noted: primary human lung fibroblasts. The essentials:
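Human lung fibroblast cultures were dosed for 24 h, and decorin was then measured by ELISA. Parallel cultures were stained with sulforhodamine B for total protein as a cytotoxicity check. Gain of signal was fitted relative to DMSO.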

Assay [3] in a line: BSK_MyoF_SRB: Viability Assessment in the BioMAP Diversity Plus: MyoF Assay (AID 2284267).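 Also: total protein by SRB absorbance in parallel cultures as cytotoxicity measure.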 To be noted: primary human lung fibroblasts. The procedure, abridged: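 Lung fibroblast cultures, 24 h post-dose; fix 10% TCA, stain 0.1% SRB, read 560 nm. Signal = total protein as cytotoxicity measure; fitted relative to DMSO negative control.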
Read-out in assay [4]: Matrix Metallopeptidase 1 (MMP1), MMP1 (gene 4312)
Briefly: BSK_MyoF_MMP1: BioMAP Diversity Plus: MyoF Assay for Matrix Metallopeptidase 1 (MMP1) Biomarker Activity (AID 2284268). To be noted: primary human lung fibroblasts. The procedure, abridged:
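Human lung fibroblast primary cells; MMP1 measured by ELISA 24 h after dosing, fitted in the positive direction relative to DMSO. Parallel SRB staining (0.1%, after 10% TCA fixation, 560 nm) assesses overt cytotoxicity.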

Read-out in assay [5]: TIMP metallopeptidase inhibitor 1 (TIMP1), TIMP1 (gene 7076)
Briefly: BSK_MyoF_TIMP1: BioMAP Diversity Plus: MyoF Assay for TIMP metallopeptidase inhibitor 1 (TIMP1) Biomarker Activity (AID 2284269). The conditions noted are these: primary human lung fibroblasts. The essentials: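 TIMP-1 levels were determined by ELISA in human lung fibroblasts treated for 24 h. DMSO served as negative control and baseline for upward curve fitting.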

Read-out in a further assay: CD69, CD69 (gene 969)
Briefly: BSK_IMphg_CD69: BioMAP Diversity Plus: IMphg Assay for CD69 Biomarker Activity (AID 2284257). To be noted: primary human endothelial cells with macrophages. The procedure, abridged:
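Readout is ELISA for CD69 in primary human venular endothelial cell/macrophage co-culture, taken at 24 h post-dosing. SRB staining of parallel cultures gauged overt cytotoxicity; signal increase versus DMSO defined activity.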

Read-out in assay [6]: Eotaxin 3, CCL26 (gene 10344)
Briefly: BSK_BF4T_Eotaxin3: BioMAP Diversity Plus: BF4T Assay for Eotaxin 3 Biomarker Activity (AID 2284258). To be noted: primary human bronchial epithelial cells with fibroblasts. The procedure, abridged:
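ELISA measurement of Eotaxin-3 after 24 h chemical exposure in a bronchial epithelial/dermal fibroblast co-culture, with DMSO as baseline. Parallel SRB staining (0.1% SRB after 10% TCA fixation, 560 nm) flagged overt cytotoxicity.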

Read-out in assay [7]: Monocyte Chemoattractant Protein-1 (MCP1), CCL2 (gene 6347)
Briefly: BSK_BF4T_MCP1: BioMAP Diversity Plus: BF4T Assay for Monocyte Chemoattractant Protein-1 (MCP1) Biomarker Activity (AID 2284259). To be noted: primary human bronchial epithelial cells with fibroblasts. The procedure, abridged:
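MCP-1 ELISA readout taken 24 h after dosing in the BF4T system (bronchial epithelial cells plus dermal fibroblasts). Parallel SRB total-protein staining flagged cytotoxicity; DMSO served as baseline, positive fitting direction.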

Read-out in assay [8]: Intercellular Adhesion Molecule 1 (ICAM1), ICAM1 (gene 3383)
Put plainly: BSK_BF4T_ICAM1: BioMAP Diversity Plus: BF4T Assay for Intercellular Adhesion Molecule 1 (ICAM1) Biomarker Activity (AID 2284260). To be noted: primary human bronchial epithelial cells with fibroblasts. The essentials:
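ICAM-1 levels measured by ELISA after 24 h chemical treatment of bronchial epithelial cell/dermal fibroblast co-cultures, read against DMSO baseline. Overt cytotoxicity checked in parallel cultures by sulforhodamine B staining.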

Read-out in the next assay: CD90, THY1 (gene 7070)
Put plainly: BSK_BF4T_CD90: BioMAP Diversity Plus: BF4T Assay for CD90 Biomarker Activity (AID 2284262). To be noted: primary human bronchial epithelial cells with fibroblasts. The essentials: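 CD90 levels by ELISA after 24 h treatment of human bronchial epithelial cell/dermal fibroblast cultures, analysed versus DMSO. Overt cytotoxicity checked in parallel cultures by sulforhodamine B staining.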

Read-out in assay [9]: Interleukin-8 (IL8), CXCL8 (gene 3576)
Put plainly: BSK_BF4T_IL8: BioMAP Diversity Plus: BF4T Assay for Interleukin-8 (IL8) Biomarker Activity (AID 2284263). The conditions noted are these: primary human bronchial epithelial cells with fibroblasts. The procedure, abridged:
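Human bronchial epithelial cells with dermal fibroblasts co-culture; IL-8 measured by ELISA 24 hours after dosing, fitted vs DMSO. Cytotoxicity tracked in parallel cultures by SRB total-protein staining.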

Read-out in assay [10]: Interleukin-1 alpha (IL1a), IL1A (gene 3552)
Briefly: BSK_BF4T_IL1a: BioMAP Diversity Plus: BF4T Assay for Interleukin-1 alpha (IL1a) Biomarker Activity (AID 2284264). The conditions noted are these: primary human bronchial epithelial cells with fibroblasts. The essentials: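 ELISA read-out of IL-1α from bronchial epithelial cell/dermal fibroblast co-cultures 24 h after compound addition. Increases scored against DMSO negative control. Cytotoxicity monitored by sulforhodamine B staining of parallel cultures.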

Read-out in the next assay: KRT18 (gene 3875)
Briefly: BSK_BF4T_Keratin818: BioMAP Diversity Plus: BF4T Assay for Keratin 818 Biomarker Activity (AID 2284266). To be noted: primary human bronchial epithelial cells with fibroblasts. The procedure, abridged:
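Keratin 8/18 levels quantified by ELISA after 24 h chemical treatment of bronchial epithelial cell/dermal fibroblast co-cultures, fitted in positive direction relative to DMSO. Parallel SRB staining tracks overt cytotoxicity.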

Read-out in assay [11]: Matrix Metallopeptidase 1 (MMP1), MMP1 (gene 4312)
Put plainly: BSK_BF4T_MMP1: BioMAP Diversity Plus: BF4T Assay for Matrix Metallopeptidase 1 (MMP1) Biomarker Activity (AID 2284270). The conditions noted are these: primary human bronchial epithelial cells with fibroblasts. The essentials:
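MMP-1 quantified by ELISA in primary human bronchial epithelial/dermal fibroblast co-cultures, 24 hours post-dosing, with DMSO as baseline; parallel sulforhodamine B staining (560 nm) tracks overt cytotoxicity.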

Read-out in assay [12]: Matrix Metallopeptidase 3 (MMP3), MMP3 (gene 4314)
Briefly: BSK_BF4T_MMP3: BioMAP Diversity Plus: BF4T Assay for Matrix Metallopeptidase 3 (MMP3) Biomarker Activity (AID 2284271). The conditions noted are these: primary human bronchial epithelial cells with fibroblasts. The procedure, abridged: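 MMP-3 level read by ELISA after 24 h chemical exposure of bronchial epithelial cell/dermal fibroblast co-cultures, fitted upward relative to DMSO. Parallel cultures stained with 0.1% SRB after TCA fixation gauge overt cytotoxicity.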

Read-out in assay [13]: Tissue plasminogen activator (tPA), PLAT (gene 5327)
Briefly: BSK_BF4T_tPA: BioMAP Diversity Plus: BF4T Assay for Tissue plasminogen activator (tPA) Biomarker Activity (AID 2284272). To be noted: primary human bronchial epithelial cells with fibroblasts. The essentials: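 tPA level quantified by ELISA at 24 h post-treatment in bronchial epithelial/dermal fibroblast co-cultures, gain of signal scored against DMSO baseline. Parallel cultures stained with 0.1% SRB (560 nm) to flag overt cytotoxicity.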

Read-out in assay [14]: Plasminogen Activator Inhibitor-1 (PAI1), SERPINE1 (gene 5054)
Briefly: BSK_BF4T_PAI1: BioMAP Diversity Plus: BF4T Assay for Plasminogen Activator Inhibitor-1 (PAI1) Biomarker Activity (AID 2284273). The conditions noted are these: primary human bronchial epithelial cells with fibroblasts. The procedure, abridged:
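PAI-1 levels quantified by ELISA 24 h post-dosing in bronchial epithelial cell plus dermal fibroblast cultures. Signal gain referenced to DMSO baseline. Sulforhodamine B total-protein staining of parallel wells checked cytotoxicity.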

Assay [15] in a line: BSK_BF4T_SRB: Viability Assessment in the BioMAP Diversity Plus: BF4T Assay (AID 2284274). To be noted: primary human bronchial epithelial cells with fibroblasts. The essentials: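 Cytotoxicity measured as total protein: cells fixed with 10% TCA, stained with 0.1% SRB, read at 560 nm. Bronchial epithelial/dermal fibroblast co-culture, 24 h after dosing, with positive-direction fitting relative to DMSO.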

Read-out in assay [16]: urokinase Plasminogen Activator (uPA), PLAU (gene 5328)
Put plainly: BSK_BF4T_uPA: BioMAP Diversity Plus: BF4T Assay for urokinase Plasminogen Activator (uPA) Biomarker Activity (AID 2284275). To be noted: primary human bronchial epithelial cells with fibroblasts. The essentials: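 uPA levels measured by ELISA at 24 hours in BF4T cultures (bronchial epithelial cells plus dermal fibroblasts) and compared with DMSO; cytotoxicity tracked in parallel cultures by sulforhodamine B staining.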

Active and inactive are the calls of the source. The calls were made as follows: active = hit-call score of the fitted dose curve at least 0.9, where 1 is the maximum; inactive = score below 0.9.

By AC50 is commonly meant the concentration giving half of the maximal activity seen. Take `Oc1c(I)cc(I)cc1I`: the outcome in assay [1] was “inactive”; in the assay with Decorin, DCN (gene 1634), “inactive”; in assay [5], “inactive”. Further, the AC50 in assay [2] is 3.55 µM (active); in assay [3], 18.2 µM (active); in [4] it was 5.11 µM (active).

With `ClC1=C(Cl)[C@]2(Cl)[C@H]3[C@H]([C@H]4C=C[C@H]3C4)[C@@]1(Cl)C2(Cl)Cl`, the outcome is “inactive” in assay [1]; “inactive” with Decorin, DCN (gene 1634); “inactive” in [3]; “inactive” in assay [5]. For the same compound, the AC50 in assay [2] is 2.92 µM (active); in assay [4], 20 µM (active).

For the compound `OCc1ccco1`, the outcome in [1] was “inactive”; in [2], “inactive”; with Decorin, DCN (gene 1634), “inactive”; in assay [3], “inactive”; in assay [4], “inactive”; in [5], “inactive”.

In the case of `O=[N+]([O-])c1ccc2c3c(cccc13)CC2`, the outcome in assay [1] is “inactive”; in [2] it was “inactive”; in the assay with Decorin, DCN (gene 1634), “inactive”; in assay [3] it was “inactive”; in assay [5] it was “inactive”. Besides, the AC50 in assay [4] was 20 µM (active).

As to `CCCCCCCCC(=O)NCc1ccc(O)c(OC)c1`, the outcome was “inactive” in assay [1]; “inactive” in assay [2]; “inactive” with Decorin, DCN (gene 1634); “inactive” in [3]; “inactive” in [4]; “inactive” in assay [5].

For `O=Cc1cccc(Oc2ccccc2)c1`, the outcome was “inactive” in [1]; “inactive” in assay [2]; “inactive” with Decorin, DCN (gene 1634); “inactive” in assay [3]; “inactive” in [4]; “inactive” in [5].

With `Oc1ccc(-c2ccccc2)cc1`, the outcome was “inactive” in assay [1]; “inactive” in [2]; “inactive” in the assay with Decorin, DCN (gene 1634); “inactive” in assay [3]; “inactive” in assay [4]; “inactive” in [5].

Take `O=C(O)C(F)(F)C(F)(F)C(F)(F)C(F)(F)C(F)(F)C(F)(F)F`: the outcome is “inactive” in assay [1]; “inactive” with CD69, CD69 (gene 969); “inactive” in assay [6]; “inactive” in assay [7]; “inactive” in [8]; “inactive” in assay [2]. For the same compound, the outcome with CD90, THY1 (gene 7070) was “inactive”; in assay [9], “inactive”; in assay [10] it was “inactive”; in the assay with Decorin, DCN (gene 1634), “inactive”; in the assay with KRT18 (gene 3875) it was “inactive”; in [3] it was “inactive”. Besides, the outcome in assay [4], in assay [5], in [11], in assay [12], in assay [13] and in assay [14] was inactive. For the same compound, the outcome in assay [15] and in assay [16] was inactive.
